Source: PubChem
Compounds with a hit are over-represented: about 19% of the library has one in this group of screens.
IL1B secr inh: inhibitors of inflammasome signaling (IL-1 beta secretion); hit rate 4.7% among 360,000; AID 743279; THP-1 LPS/ATP IL-1B secretion, AlphaLISA, 16 h; hits give low values; activity change, % at 57.5 µM; in the data active = activity change below about -50%; inconclusive = mostly about -30% to -49%
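Secreted IL-1B measured by AlphaLISA bead assay after 16 h compound exposure of THP-1 cells; compounds (final up to 57.5 uM) added 1 h before LPS (250 ng/mL) and ATP (1.25 mM) stimulation; lower signal means less secretion.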
HT1080 IDH1KD tx: toxicity to HT-1080 IDH1 knockdown cells (counter line) | HT-1080 IDH1 knockdown viability, ATP luminescence, 48 h | Potency, µM (series often up to 46.1 µM), most hits filed as cytotoxic | hit rate 2% among 360,000 | AID 686971
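Viability of IDH1-knockdown HT-1080 fibrosarcoma cells was assessed by CellTiter-Glo after 48 h at 37 °C with titrated compound; concentration-effect curves were classified by fit quality and response size.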
DT40 TDP1 no CPT: qHTS for Inhibitors of human tyrosyl-DNA phosphodiesterase 1 (TDP1): qHTS in cells in absence of CPT | hit rate 15% among 420,000 | DT40 Tdp1-/- hTDP1 cells, no CPT, ATP luminescence, 48 h | Potency, µM (doses to about 46.2 µM), hits mostly inhibitors | AID 686978, 2013; also: nearly all actives have a fitted effect of over 55% in size
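Growth kinetics read by CellTiter-Glo luminescence after ≥48 hr at 37 °C. Cells: DT40 Tdp1-/- stably carrying human TDP1, 400 per well, compound exposure in the absence of CPT (DMSO vehicle).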
ELG1 repair inh: inhibitors of ELG1-dependent DNA repair in HEK293T cells; HEK293T ELG1-luciferase reporter, luminescence, 16 h; DNA damage induced by 5-fluorouridine; Potency, µM (highest dose often 46.1 µM), most hits filed as inhibitors; hit rate 2.3% among 330,000; AID 504467; also: nearly all actives have a fitted effect of over 55% in size
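Reporter activity after DNA damage by 5-fluorouridine is monitored. Compound-treated cells incubate 16 hr at 37 °C, then ONE-Glo is added for 30 min before luminescence reading.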
HT1080NT lethal: kills 2HG-producing HT-1080-NT fibrosarcoma cells; HT-1080-NT fibrosarcoma viability, CellTiter-Glo ATP luminescence, 48 h; hit rate 1.6% among 360,000; Potency, µM (highest dose often 46.1 µM), most hits filed as cytotoxic;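 also: NT is the 2HG producing partner of a matched IDH1 knockdown line; nearly all actives have a fitted effect of over 55% in size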
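HT-1080-NT fibrosarcoma cells (2HG-overproducing), 750 cells/well in RPMI with 5% FBS, dosed after 2 h and incubated 48 h at 37C. CellTiter-Glo luminescence normalized to DMSO and no-cell wells; concentration-response curves fitted and classed.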
DT40 TDP1 CPT: growth inhibition of DT40 Tdp1-/-;hTDP1 cells with camptothecin (screen for TDP1 inhibitors). AID 686979. chicken DT40 Tdp1-/-;hTDP1 cells + 20 nM CPT, ATP luminescence, 48 h. Potency, µM (doses to about 46.2 µM), usual class: inhibitors. hit rate 12% among 420,000; also: nearly all actives have a fitted effect of over 55% in size
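Chicken DT40 Tdp1-/- cells complemented with human TDP1, 400 cells/well, exposed to compounds plus 20 nM camptothecin for at least 48 h at 37 C; viability read as ATP content by CellTiter-Glo luminescence.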
Each line names hits and unclear results; the compound was inactive in the other large screens. Unless noted, calls follow the shape of the dose curve; as a rule, active = well fitted curve in the direction sought with a large enough effect; inconclusive = small, poorly fitted or top-dose-only effect, or another doubt; inactive = no such curve, though single readings can be large; an effect the other way counts as inactive or inconclusive.

CCOc1ccc(CCNC(=O)c2ccc(Cl)c(S(=O)(=O)N3CCOCC3)c2)cc1OCC	DT40 TDP1 no CPT 23µM, ELG1 repair inh 16µM, DT40 TDP1 CPT 21µM
CCC(=O)c1ccc(OCC(=O)OCC(=O)c2cc(C)n(C)c2C)cc1	none
C[C@H]1CN([C@@H](C)CO)C(=O)Cc2cc(NC(=O)CCC(F)(F)F)ccc2O[C@H]1CN(C)S(=O)(=O)c1ccc(Cl)cc1	HT1080 IDH1KD tx 4.61µM, DT40 TDP1 no CPT inconclusive, ELG1 repair inh inconclusive, HT1080NT lethal 3.66µM, DT40 TDP1 CPT 5.17µM
CC(O)[C@H]1CC[C@H]2[C@@H]3CC[C@H]4C[C@H](O)CC[C@]4(C)[C@H]3[C@H](O)C[C@]12C (stereo not given in full)	none
O=C(CNc1cccc2ccccc12)c1ccc([N+](=O)[O-])cc1	DT40 TDP1 no CPT 13µM, ELG1 repair inh inconclusive, DT40 TDP1 CPT 14.6µM
Cc1ccc(CNC(=O)c2cc(S(=O)(=O)N3CCCCC3)ccc2N2CCOCC2)cc1	DT40 TDP1 no CPT 18.4µM, ELG1 repair inh inconclusive, DT40 TDP1 CPT inconclusive
COc1cc2ccc(NC(C)=O)cc2cc1OC	none (no result: ELG1 repair inh)
COc1cc(/C=N/Nc2cccc3cccnc23)cc(OC)c1O	IL1B secr inh inconclusive, DT40 TDP1 no CPT 16.4µM, ELG1 repair inh inconclusive, DT40 TDP1 CPT inconclusive
CCOc1ccccc1NS(=O)(=O)c1ccc(-c2cnc(C3CC3)o2)cc1	HT1080 IDH1KD tx 0.21µM, DT40 TDP1 no CPT 0.023µM, HT1080NT lethal 0.21µM, DT40 TDP1 CPT 0.0082µM
CCCCNC(=O)C1(C)CCN1C(=O)c1ccc(OC)c(C(F)(F)F)c1 (stereo not given)	DT40 TDP1 no CPT inconclusive, DT40 TDP1 CPT inconclusive (no result: ELG1 repair inh)
COc1ccc(Nc2nc(N)c([N+](=O)[O-])c(N3CCCC3)n2)cc1	DT40 TDP1 no CPT inconclusive, ELG1 repair inh inconclusive, DT40 TDP1 CPT inconclusive
CCOC(=O)c1[nH]cc(-c2ccccc2)c1N1CCOCC1	DT40 TDP1 no CPT 29µM, ELG1 repair inh inconclusive, DT40 TDP1 CPT 16µM
Cc1ccc(C)c(N2CCN(C(=O)c3ccc(N4CCCC4=O)cc3)CC2)c1	DT40 TDP1 no CPT 16µM, ELG1 repair inh inconclusive, DT40 TDP1 CPT inconclusive
CSc1nc(O)c(C(c2ccc(OC(C)C)cc2)c2c(O)nc(SC)[nH]c2=O)c(=O)[nH]1	DT40 TDP1 no CPT inconclusive (no result: ELG1 repair inh)
CC(C)(C)[C@H]1CCC(=O)N([C@H](CC#N)Cc2ccccc2)CC1	DT40 TDP1 no CPT 18µM, DT40 TDP1 CPT inconclusive
O=c1c2c([N+](=O)[O-])cc([N+](=O)[O-])cc2sn1Cc1ccccc1	IL1B secr inh -105.1, HT1080 IDH1KD tx inconclusive, DT40 TDP1 no CPT 5.17µM, HT1080NT lethal inconclusive, DT40 TDP1 CPT 5.17µM
Cc1cccc(OCc2nc(CC(=O)Nc3ccc(C)cc3C)cs2)c1	DT40 TDP1 no CPT inconclusive, DT40 TDP1 CPT 14.6µM (no result: IL1B secr inh, HT1080 IDH1KD tx, ELG1 repair inh, HT1080NT lethal)
CNc1ccccc1NC(=O)C1CCCN1C(=O)OCc1ccccc1 (stereo not given)	none
CS(=O)(=O)N1Cc2ccccc2CC1C(=O)Nc1ccccc1C(N)=O (stereo not given)	DT40 TDP1 CPT 23µM
CCCCCSc1nc2sc3c(c2c(=O)n1-c1ccc(OC)cc1)CCN(C(C)=O)C3	DT40 TDP1 no CPT 26µM, DT40 TDP1 CPT inconclusive (no result: IL1B secr inh, HT1080 IDH1KD tx, ELG1 repair inh, HT1080NT lethal)
O=[N+]([O-])c1cc([N+](=O)[O-])c(Oc2ccc(F)cc2)cc1NN1CCCCC1	none
NC(N)=NS(=O)(=O)c1ccc(N/C=C/C(=O)c2ccc(Cl)c(Cl)c2)cc1	DT40 TDP1 no CPT inconclusive, DT40 TDP1 CPT inconclusive
CCN(CC)c1ccc(NC(=O)c2cccc(OC)c2)c(C)c1	HT1080 IDH1KD tx inconclusive, DT40 TDP1 no CPT inconclusive, HT1080NT lethal inconclusive, DT40 TDP1 CPT 29.1µM
O=C(/C=C/c1ccccc1)Nc1nc2n(n1)C(c1ccc(Cl)cc1)C=C(c1ccccc1)N2 (stereo not given)	DT40 TDP1 no CPT 23.1µM, DT40 TDP1 CPT 20.6µM (no result: IL1B secr inh, HT1080 IDH1KD tx, ELG1 repair inh, HT1080NT lethal)
COc1cc(C)c(N(C(C)=O)c2ccccc2)c(C)c1	ELG1 repair inh inconclusive
O=C(CSc1ccc2nnc(-c3ccccn3)n2n1)Nc1ccccc1F	DT40 TDP1 no CPT inconclusive
CN(C)CC(CCC(CN(C)C)C(=O)c1ccccc1)C(=O)c1ccccc1 (stereo not given)	IL1B secr inh -100, HT1080 IDH1KD tx 5.8µM, DT40 TDP1 no CPT 1.6µM, ELG1 repair inh inconclusive, HT1080NT lethal 3.3µM, DT40 TDP1 CPT 1.5µM
c1cc2ccc3ccc(CN4CCOCC4)c4ccc(c1)c2c34	IL1B secr inh -76.9, DT40 TDP1 no CPT inconclusive, DT40 TDP1 CPT inconclusive
CCCCCC(=O)N[C@@H](c1ccccc1)[C@@H](O)C(=O)O[C@H]1C[C@@]2(O)[C@@H](OC(=O)c3ccccc3)C3[C@](C)(C(=O)[C@H](OC(C)=O)C(=C1C)C2(C)C)[C@@H](O)C[C@H]1OC[C@@]31OC(C)=O (stereo not given in full)	HT1080 IDH1KD tx 0.0058µM, DT40 TDP1 no CPT 0.103µM, HT1080NT lethal inconclusive, DT40 TDP1 CPT 0.116µM
Cn1c(SCC(=O)NCc2ccc(F)cc2)nc2c([nH]c3ccccc32)c1=O	none (no result: IL1B secr inh, HT1080 IDH1KD tx, DT40 TDP1 no CPT, HT1080NT lethal, DT40 TDP1 CPT)
Cc1sc2nc(C3CC3)nc(SCC(=O)N3CCc4ccccc4C3)c2c1C	IL1B secr inh -75, DT40 TDP1 no CPT 21µM, ELG1 repair inh inconclusive, DT40 TDP1 CPT inconclusive
COC(=O)c1sc(N)c(C(=O)OC)c1COC(=O)c1c(C)noc1C	HT1080 IDH1KD tx 6.3µM, DT40 TDP1 no CPT 5.2µM, ELG1 repair inh inconclusive, HT1080NT lethal 7.1µM, DT40 TDP1 CPT 3.7µM
